An excerpt weighted towards active compounds, which were near 5.8% of everything screened.
VP16 counter: inhibits Gal4-VP16 luciferase reporter, ROR gamma counter-screen; Drosophila S2 Gal4-VP16 UAS-luciferase, luminescence, 20 h; Potency, µM (titrated, usually from 53.6 µM), inactives show at the highest dose activity, negative = inhibition, hits mostly inhibitors; 3.5% of 310,000 active;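 also: Gal4-VP16 expression switched on by copper sulfate through the metallothionein promoter; potency is read from the fitted curve at half-maximal effect; % is scaled to controls: 0 for no effect and ±100 for the full control effect; nearly all actives have a fitted effect of over 50% in size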
TRPV1 PAM: potentiators of human vanilloid receptor 1 (TRPV1). Q8NER1. TRPV1-expressing cells, Fluo-8 calcium influx, capsaicin EC20 potentiation. potentiation, % at 8.33 µM. 0.02% of 320,000 active; in the data active = potentiation above about 80%; inconclusive = between about 30% and that limit; also: 0% is about no effect
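Cells expressing TRPV1 were dye-loaded with Fluo-8 and read kinetically: 10 s baseline, 3 min after compound (agonist portion), then 2 min after EC20 capsaicin (allosteric enhancer portion). Calcium-bound dye fluorescence at 480/520 nm.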
TRPV1 agonist: human TRPV1 agonism; TRPV1-expressing cells, Fluo-8 calcium influx, agonist mode; 0.19% of 320,000 active; activation, % at 8.33 µM; AID 540275; in the data active = activation above about 80%; inconclusive = between about 30% and that limit; also: 0% is about no effect
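TRPV1-expressing cells were cultured overnight at 35.5C and loaded with Fluo-8 calcium dye for 40 to 90 min at room temperature. After a 10 s baseline, compound was added and calcium influx was read kinetically for 3 min (ex 480/em 520 nm).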
RORg inh: inhibitors of mouse ROR gamma transcriptional activity; P51450; Drosophila S2 Gal4-RORgamma UAS-luciferase reporter, 20 h; Potency, µM (titrated, usually from 53.6 µM), without a hit: top-dose activity change, negative = inhibition, actives largely listed as inhibitors; 5.4% of 310,000 active; AID 2551; also: potency is read from the fitted curve at half-maximal effect; % is scaled to controls: 0 for no effect and ±100 for the full control effect; nearly all actives have a fitted effect of over 60% in size
Target sequence (P51450 whole entry, looked up, the tested form may be a part): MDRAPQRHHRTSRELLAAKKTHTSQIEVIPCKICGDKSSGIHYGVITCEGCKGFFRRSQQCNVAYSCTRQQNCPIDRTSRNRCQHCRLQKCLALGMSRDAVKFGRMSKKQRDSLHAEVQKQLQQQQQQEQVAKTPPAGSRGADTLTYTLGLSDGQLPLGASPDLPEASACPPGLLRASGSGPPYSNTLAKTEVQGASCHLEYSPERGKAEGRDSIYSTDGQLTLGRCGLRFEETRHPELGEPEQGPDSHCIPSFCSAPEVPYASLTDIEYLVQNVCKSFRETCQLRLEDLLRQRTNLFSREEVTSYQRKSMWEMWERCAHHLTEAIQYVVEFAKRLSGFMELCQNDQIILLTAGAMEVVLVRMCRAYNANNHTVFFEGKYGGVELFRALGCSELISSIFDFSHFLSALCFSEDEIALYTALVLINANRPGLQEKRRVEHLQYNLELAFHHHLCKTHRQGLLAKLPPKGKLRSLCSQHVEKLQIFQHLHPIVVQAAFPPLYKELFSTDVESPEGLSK
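In this cell-based reporter format, copper sulfate (700 uM final) drives Gal4–ROR gamma fusion expression from a metallothionein promoter in Drosophila Schneider cells; compounds preincubated 1 hr, reporter read after 20 hr at ambient temperature.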
uPA surface inh: cell surface uPA generation inhibition; 0.31% of 330,000 active; cell surface uPA generation assay, qHTS; Potency, µM (titrated, usually from 38.3 µM), inactives show at the top dose activity change, negative = inhibition, hits mostly inhibitors; active = well fitted inhibition curve with a large enough effect; inconclusive = small, poorly fitted or top-dose-only effect; inactive = no such curve, though single readings can be large or run the other way; tested in mouse RAW 264.7 cells; also: potency is read from the fitted curve at half-maximal effect; % is scaled to controls: 0 for no effect and ±100 for the full control effect; nearly all actives have a fitted effect of over 55% in size
The depositor's hits bear a star; ? = inconclusive; nt = no result given; [ ] = dose if it differs, or a comment. Unless noted, calls follow the shape of the dose curve; as a rule, active = well fitted curve in the direction sought with a large enough effect; inconclusive = small, poorly fitted or top-dose-only effect, or another doubt; inactive = no such curve, though single readings can be large; an effect the other way counts as inactive or inconclusive.

SMILES | VP16 counter | TRPV1 PAM | TRPV1 agonist | RORg inh | uPA surface inh
CCCc1nc2ccccc2n1Cc1ccccc1OC | ? | -20 | ? | 6.3µM* | -4%
CCCCCCCCC/C(=N\O)c1ccccn1 | 11µM* | 4 | 11 | 3.5µM* | 3%
OCCc1c[nH]c2ccc(OCc3ccccc3)cc12 | 3% | 13 | 3 | -15% | -2%
Cc1ccc(C(C(=O)NCc2ccco2)N(C(=O)CNC(=O)c2cccs2)c2c(C)cccc2C)cc1 (stereo not drawn) | 16µM* | -7 | 0 | ? | 6%
O=C(Nc1ccccc1)Nc1cccc(C(F)(F)F)c1 | -6% | -9 | ? | ? | 0%
CO[C@@H]1COC(=O)C/C=C\[C@@H](C)COC(=O)[C@H](Cc2ccccc2)NC(=O)C/C=C\[C@H]1C | -8%[10 µM] | nt | nt | 10%[10 µM] | nt
COc1ccc2[nH]cc(CCNc3ccnc(-c4ccccc4Cl)n3)c2c1 | 3% | nt | nt | -10% | nt
O=C(NC(=S)Nc1cccc2c(O)cccc12)c1ccccc1[N+](=O)[O-] | ? | -7 | 6 | ? | 2%
COc1ccccc1-c1cn[nH]c1-c1ccc(OCc2ccccc2)cc1O | ? | 8 | 2 | 6.3µM* | 2%
COc1cc(N/N=C(\C)c2ccc(O)c(C)c2)nc(-c2ccccc2)n1 | -27% | -9 | -1 | 24% | 3%
C=CCOc1c(Cl)cc(CNc2nccs2)cc1OC | ? | 23 | 24 | 5.6µM* | 3%
CCOc1ccc(Oc2ccc(NC(=O)[C@@H](NC(N)=O)[C@@H](C)CC)cc2)cc1 | -4% | 1 | 1 | 27% | -3%
COc1ccc(CC(=O)Nc2sc3c(c2C(N)=O)CCCC3)cc1 | 15% | 1 | 9 | ? | -2%
C=CCNC(=S)N(C1CCCCC1)C1CCCCC1 | 2% | 8 | 1 | 10µM* | 2%
CCSc1nnc(NC(=O)CSc2nnc(CNC(=O)c3cc(OC)c(OC)c(OC)c3)o2)s1 | ? | 6 | 2 | 16µM* | 8%
O=C(N/N=C/C1C(c2ccccc2)C1(Cl)Cl)c1cccc(Br)c1 (stereo not drawn) | 6.3µM* | 25 | 13 | 4.5µM* | -1%
CCN(CC)c1ccc(-c2nn3c(-c4ccccc4OC)nnc3s2)cc1 | 14µM* | -4 | 1 | ? | -8%
COc1ccc(NC(=O)c2c(NC(=O)CNCc3ccco3)sc3c2CCC3)cc1 | ? | 0 | 2 | -73% | -4%
Oc1ccccc1/C=N/n1c(-c2ccccc2)n[nH]c1=S | -20% | 10 | 5 | 11µM* | -6%
Cc1cccc(Cn2c(Cc3ccccc3)nc3ccccc32)c1 | 4.5µM* | -10 | 23 | 3.2µM* | -4%
Cc1ccccc1NC(=O)CN1C(=O)N/C(=C\c2ccc(N3CCOCC3)c(F)c2)C1=O | 3% | -4 | 0 | 17% | 1%
OC1CCN(Cc2ccc(OCc3ccccc3)cc2)CC1 | ? | 12 | 4 | 10µM* | -7%
CN(Cc1nc(-c2cccnc2)no1)S(=O)(=O)c1ccc(Br)cc1 | 11µM* | 14 | -5 | 40% | 8%
O=C1COc2ccc(C(=O)CSc3nc4ccccc4c(=O)n3-c3ccc(Cl)c(Cl)c3)cc2N1 | 6% | 5 | 0 | -29% | 2%
O=C(Nn1cnnc1)c1cc(-c2ccccn2)nc2ccccc12 | -12% | -2 | 1 | -17% | 0%
SMILES | VP16 counter | TRPV1 PAM | TRPV1 agonist | RORg inh | uPA surface inh
CC(C)c1ccc(/C=N/NC(=O)c2ccccn2)cc1 | ? | -26 | ? | 11µM* | -16%
CC1=NN(c2ccccc2)C(=O)C1C=Nc1ccccc1O (stereo not drawn) | 4.5µM* | nt | nt | 2µM* | -11%
Cc1cc(C(=O)c2ccccc2)c(NC(=O)CCl)s1 | -99% | -7 | 3 | -12%[10 µM] | -6%
c1ccc(C2CNCCc3ccccc32)cc1 (stereo not drawn) | -7% | -6 | 2 | 18% | -8%
COC(=O)CN=Cc1c(C)[nH]n(-c2ccccc2)c1=O | 5% | 6 | 2 | 0% | 5%
CC(C)(C)c1nc(SCC(=O)c2ccccc2)c2ccccc2n1 | ? | -1 | 26 | 20µM* | nt
CCOC(=O)C(C)CC(C)C(=O)N1CCOCCOCCN(C(=O)C(C)CC(C)C(=O)OCC)CCOCC1 (stereo not drawn) | 1% | 0 | 4 | -17% | 4%
Nc1c(C(=O)N2CCOCC2)sc2nc3c(cc12)CCC3 | ? | -4 | 1 | ? | 3%
Cc1ccc(C(=O)/C=C/C(=O)O)cc1 | 7.9µM* | -2 | -2 | 11µM* | ?
COc1cc(C(=O)OCC(=O)Nc2nnc(-c3ccccc3)o2)cc(OC)c1OC | nt | -2 | 2 | nt | -1%
Cc1cccc(Cc2cnc(N3C(=N)SC(C)C3=O)s2)c1 (stereo not drawn) | 1.1µM* | 5 | 3 | 0.35µM* | 5%
CCN1/C(=C2/SC(=S)N(C)C2=O)C=Cc2cc(C)ccc21 | nt | nt | nt | nt | -3%
CNc1ncncc1-c1ccccc1C(F)(F)F | -2% | nt | nt | -10% | nt
NC(=O)Cn1c(=O)n(CCCC(=O)NC2CCN(Cc3ccccc3)CC2)c(=O)c2ccccc21 | -6% | -9 | -1 | 2% | 8%
CCOC(=O)c1cc2c(nc1NC(=S)Nc1ccccc1)CC(C)(C)OC2 | ? | 3 | -9 | 2.8µM* | 0%
CCCCCCC#CC1C=CC(Oc2ccc(C=O)cc2)C(CO)O1 (stereo not drawn) | -2%[10 µM] | nt | nt | 14%[10 µM] | nt
COC(=O)c1cccc(NC(=O)c2cccnc2)c1 | 12% | -9 | -1 | -16% | 1%
Cc1ccc2c(CC(=O)Nc3c(C(=O)c4ccc(F)cc4)oc4ccccc34)coc2c1C | nt | 0 | 2 | nt | nt
COc1cccc2c1C(=O)c1c(O)c3c(c(O)c1C2=O)C[C@@](O)(C(=O)CO)C[C@@H]3O[C@H]1C[C@H](N)[C@H](O)[C@H](C)O1 | 5.6µM* | 3 | 6 | 3.5µM* | -76%
CCCOc1ccc(/C=N/NC(=O)c2ccc(Cn3cc([N+](=O)[O-])cn3)o2)cc1 | -3% | -4 | 4 | -1% | -1%
CCn1ccc(=N)cc1 | 16µM* | -2 | 1 | 5% | -2%
COc1ccc(Cn2c(-c3ccc(OC)cc3)nc3ccccc32)cc1 | ? | -8 | 24 | 11µM* | -2%
COc1cccc(/C=C/C(=O)Nc2ccc3c(c2)OCCO3)c1OC | ? | 5 | 0 | 1.1µM* | -9%
COc1ccc(-n2c(=S)[nH]c3cc(C(=O)Nc4ccc(OC)c(OC)c4)ccc3c2=O)cc1 | -22% | -3 | -3 | -15% | -4%
O=C(NCc1ccccc1)c1nc(S(=O)(=O)Cc2ccccc2)ncc1Cl | 2.8µM* | -14 | 2 | 5µM* | ?
Cc1cc(/C=N/NC(=O)C(O)(c2ccccc2)c2ccccc2)c(C)n1-c1cccc(C(=O)O)c1 | 6% | nt | nt | -9% | 11%
CCn1c(NC(=O)/C=C/c2ccc(F)cc2)nc2ccccc21 | ? | -2 | 7 | 1.3µM* | 2%
Cn1c(-c2ccccc2Br)n[nH]c1=S | nt | nt | nt | nt | -5%
